HCMV antiviral: qHTS Assay for inhibitors of the human cytomegalovirus (HCMV); AID 1259415, 2018; activity change, negative = inhibition, % at 57.5 µM; 410,000 tested, 4.5% active; HFF cells, HCMV-luciferase reporter, 72 h; active compounds read low; in the data active means activity change below about -60%; inconclusive means no clear call, values can overlap the other calls; inactive means above about -39%
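Cell-based, HFFs, 1000 cells/well, 16 h 37C; cpds in DMSO + HCMV-luc, MOI 1 PFU/cell; 72 h 37C; OneGlo luminescence after 5 min RT; norm. to buffer vs Salinomycin 10uM.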
FBPA Giardia inh: qHTS Assay for Inhibitors of Fructose-1,6-bisphosphate Aldolase from Giardia Lamblia | Potency, µM (highest dose often 59.6 µM), for the others: at the top dose activity, negative = inhibition, most hits filed as inhibitors | AID 2451, 2010 | A8B2U2 | 290,000 tested, 0.71% active | purified Giardia FBPA; further: potency means the concentration at half of the fitted maximal effect; nearly all actives have a fitted effect of over 55% in size
Target sequence (A8B2U2 whole entry, looked up): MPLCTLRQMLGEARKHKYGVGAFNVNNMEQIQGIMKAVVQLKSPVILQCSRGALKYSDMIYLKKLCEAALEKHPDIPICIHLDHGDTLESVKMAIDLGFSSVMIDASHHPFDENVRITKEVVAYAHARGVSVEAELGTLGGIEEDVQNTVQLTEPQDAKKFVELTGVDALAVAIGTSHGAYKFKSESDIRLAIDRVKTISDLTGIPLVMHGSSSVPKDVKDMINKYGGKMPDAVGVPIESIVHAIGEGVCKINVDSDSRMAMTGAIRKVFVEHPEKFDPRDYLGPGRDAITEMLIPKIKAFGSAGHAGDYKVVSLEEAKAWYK
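Giardia FBPA (40 nM reagent) was preincubated 10 min at RT with compound (up to 57.5 uM final), then substrate plus GAPDH/TPI/NAD/arsenate coupling system with diaphorase/resazurin was added; resorufin fluorescence (525/598 nm) was read after 20 min.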
LASV entry inh: qHTS for Inhibitors of binding or entry into cells for Lassa Virus; Potency, µM (top dose mostly 37.9 µM), without a hit: at the top dose activity change, negative = inhibition, most hits filed as inhibitors; 300,000 tested, 1.2% active; Lassa virus pseudotype entry inhibition, cell reporter; calls by dose curve; tested in HEK293 cells; further: potency means the concentration at half of the fitted maximal effect; nearly all actives have a fitted effect of over 50% in size
FMDV inh: High Throughput Screening for Foot and Mouth Disease Virus Antivirals; FMDV antiviral cell-based qHTS; Potency, µM (series often up to 57.9 µM), inactives show top-dose activity change, negative = inhibition, actives largely listed as inhibitors; 410,000 tested, 1.2% active; calls by dose curve; tested in HEK293T cells; further: read-out not given here; potency means the concentration at half of the fitted maximal effect; nearly all actives have a fitted effect of over 45% in size
HCV inhibitor: qHTS Assay for Inhibitors of Hepatitis C Virus (HCV); 340,000 tested, 3.4% active; Huh7.5.1 HCVcc-Cre infection, luciferase reporter, 44 h; Potency, µM (doses to about 41.8 µM), for the others: at the highest dose activity change, negative = inhibition, actives largely listed as inhibitors; AID 651820, 2012; further: potency means the concentration at half of the fitted maximal effect
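Whole-lifecycle infectious HCVcc-Cre system; cells 1,000/well, compound then virus (~0.5 moi) added 4 h after plating, 44 h culture. Luciferase read 15 sec following 15 min substrate incubation, room temp.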
MARV entry inh: qHTS for inhibitors of binding or entry into cells for Marburg Virus; Marburg virus pseudotyped entry inhibition, cell reporter; 300,000 tested, 1.8% active; Potency, µM (titrated, usually from 37.8 µM), for inactives: at the highest dose activity change, negative = inhibition, actives largely listed as inhibitors; calls by dose curve; tested in HEK293 cells; further: potency means the concentration at half of the fitted maximal effect
The depositor's hits bear a star; ? = inconclusive; nt = not tested or not shown; [ ] = dose if it differs, or a comment. Compounds with a hit are over-represented: about 8.3% of the library has one in this group of screens. Unless noted, the call rests on the fitted dose curve; in most records, active means well fitted curve in the direction sought with a large enough effect; inconclusive means small, poorly fitted or top-dose-only effect, or another doubt; inactive means no such curve, though single readings can be large; an effect the other way counts as inactive or inconclusive. On the % scale 0 is the no-effect control and ±100 the full control effect.

SMILES	HCMV antiviral	FBPA Giardia inh	LASV entry inh	FMDV inh	HCV inhibitor	MARV entry inh
CCOc1ccc(/C=N/NC(=O)c2[nH]c3ccc(C)cc3c2C)cc1	-19	0%	?	8%	?	?
Cc1ccc(Cn2nc(C)c(NC(=O)CSc3nc4c(c(C(F)(F)F)n3)CCc3ccccc3-4)c2C)cc1	?	0%	3%	?	?	25%
N#Cc1cccc(-c2nc3cnc(Oc4cccc(Cl)c4)nc3n(C3CC3)c2=O)c1	nt	0%	nt	-25%	nt	nt
CCN(CC)CCn1c2c(c(SCC(=O)Nc3nc(C)cs3)nc1=O)CCC2	-11	nt	-15%	0%	13%	?
FCCCOc1ccc(-c2ccnc(-c3ccccc3)n2)cc1	13	-1%	12%	31%	?	-15%
Oc1ccc(N2CCN(Cc3ccc(OCCCN4CCCCC4)cc3)CC2)cc1	-4	?	7%[46.1 µM]	27%	5%	13µM*
Cc1ccc(-c2c[n+](Cc3ccc(Cl)cc3)c3n2CCC3)cc1	-79*	6%	?	0%	-12%	-24%
Cc1ccc(C2C3=C(NCCN=C3c3ccccc3)C(=O)N2c2ccccc2)cc1 (stereo not drawn)	-24	4%	?	nt	?	10µM*
Cc1cccc(C(=O)NC2CCN(S(=O)(=O)c3cccc(F)c3)CC2)c1	-60*	nt	nt	-9%	-23%	nt
COc1ccc(C(=O)Nc2nnc(C3=COCCO3)o2)cc1	-3	nt	?	6%	9%	?
CCC(C)Sc1ccc(-c2nc3ccc(C)cn3c2NCc2ccccc2)cc1 (stereo not drawn)	48	nt	nt	25%	-15%	nt
Cc1ccc(S(=O)(=O)N2CCN(Cc3nnc(-c4c(-c5ccccc5)noc4C)o3)CC2)cc1	-30	nt	16%	40µM*	?	4%
COc1ccc(-c2oc3ncn(CCN4CCOCC4)c(=N)c3c2-c2ccc(OC)cc2)cc1	?	0%	?	?	13µM*	16µM*
O=C(CCCc1c[nH]c2ccccc12)N1CCN(S(=O)(=O)c2cccs2)CC1	-7	0%	-28%	25µM*	13µM*	-27%
O=C(Nc1ccc(Cl)c(S(=O)(=O)N2CCOCC2)c1)c1cc2ccccc2oc1=O	27	nt	24%	-23%	16%	9%
C=CCN(C)CCCCCCOc1ccc(C(=O)c2ccc(Br)cc2)c(F)c1	nt	-2%	nt	nt	nt	nt
O=C(NCCN1CCCCC1)c1ccc(Cn2c(SCc3ccc(F)cc3)nc3cccnc32)cc1	49	nt	nt	9%	nt	?
COc1cccc(-c2cc(C(=O)Nc3ccc(N(C)C(C)=O)cc3)c3cc(Br)ccc3n2)c1	-97*	nt	nt	?	11µM*	nt
CCNc1ccc(S(=O)(=O)N(C)C)cc1NCC(=O)Nc1ccc(F)c(Cl)c1	-75*	-4%	?	7%	?	?
Cc1sc2ncnc(N3CCC(C(=O)N(C)CC(=O)Nc4ccc(Cl)c(C(F)(F)F)c4)CC3)c2c1C	?	nt	7.1µM*	?	8.9µM*	?
[O-][n+]1c2c(c3c4non(O)c4ccc31)CCCC2	-97*	-11%	-4%	nt	-23%	3%
COc1ccc(CCn2c(C)cc(C(=O)CSc3nnnn3-c3ccccc3)c2C)cc1	-70*	-1%	13%	-14%	-20%	?
Cc1cc2c(nc1C)CCCN2Cc1ccccn1	10	nt	nt	nt	nt	nt
COc1ccc(C)cc1NC(=O)c1nnn(-c2c(C)cccc2C)c1C	-24	nt	10%[46.1 µM]	-23%	nt	?
CCCCCNC1=CC(=O)CC(c2ccccc2)C1 (stereo not drawn)	20	-1%	-22%	0%	-13%	-22%
OC1(c2ccc3c(c2)CN(Cc2ccccn2)CCO3)CCN(c2ccccc2F)CC1	nt	nt	nt	-8%	nt	nt
O=C(NCCc1ccc(Cl)cc1)c1ccc(CS(=O)Cc2cccc(Cl)c2)o1 (stereo not drawn)	-64*	nt	-8%[46.1 µM]	?	nt	nt
CC(=O)c1cccc(S(=O)(=O)N2CCN(CCOc3ccccc3)CC2)c1	-61*	nt	nt	?	?	nt

Source: PubChem
